Hit rate of the full screen: of about 310,000 compounds, about 14,000 (4.5%) showed an effect of 50% or more. The effect is printed as a negative number. The sample holds strong results, similar compounds and a random draw of the others, so the mix is not that of the screen.
Biological target: human ether-à-go-go-related gene (hERG) potassium channel (human, UniProt Q12809)
Experiment: primary screen, population patch clamp on CHO cells stably expressing hERG; higher = less effect of the substance
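Further: peak tail current of the secondary pulse compared with the same well before compound.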

Chain of human ether-à-go-go-related gene (hERG) potassium channel (Q12809 whole entry, looked up): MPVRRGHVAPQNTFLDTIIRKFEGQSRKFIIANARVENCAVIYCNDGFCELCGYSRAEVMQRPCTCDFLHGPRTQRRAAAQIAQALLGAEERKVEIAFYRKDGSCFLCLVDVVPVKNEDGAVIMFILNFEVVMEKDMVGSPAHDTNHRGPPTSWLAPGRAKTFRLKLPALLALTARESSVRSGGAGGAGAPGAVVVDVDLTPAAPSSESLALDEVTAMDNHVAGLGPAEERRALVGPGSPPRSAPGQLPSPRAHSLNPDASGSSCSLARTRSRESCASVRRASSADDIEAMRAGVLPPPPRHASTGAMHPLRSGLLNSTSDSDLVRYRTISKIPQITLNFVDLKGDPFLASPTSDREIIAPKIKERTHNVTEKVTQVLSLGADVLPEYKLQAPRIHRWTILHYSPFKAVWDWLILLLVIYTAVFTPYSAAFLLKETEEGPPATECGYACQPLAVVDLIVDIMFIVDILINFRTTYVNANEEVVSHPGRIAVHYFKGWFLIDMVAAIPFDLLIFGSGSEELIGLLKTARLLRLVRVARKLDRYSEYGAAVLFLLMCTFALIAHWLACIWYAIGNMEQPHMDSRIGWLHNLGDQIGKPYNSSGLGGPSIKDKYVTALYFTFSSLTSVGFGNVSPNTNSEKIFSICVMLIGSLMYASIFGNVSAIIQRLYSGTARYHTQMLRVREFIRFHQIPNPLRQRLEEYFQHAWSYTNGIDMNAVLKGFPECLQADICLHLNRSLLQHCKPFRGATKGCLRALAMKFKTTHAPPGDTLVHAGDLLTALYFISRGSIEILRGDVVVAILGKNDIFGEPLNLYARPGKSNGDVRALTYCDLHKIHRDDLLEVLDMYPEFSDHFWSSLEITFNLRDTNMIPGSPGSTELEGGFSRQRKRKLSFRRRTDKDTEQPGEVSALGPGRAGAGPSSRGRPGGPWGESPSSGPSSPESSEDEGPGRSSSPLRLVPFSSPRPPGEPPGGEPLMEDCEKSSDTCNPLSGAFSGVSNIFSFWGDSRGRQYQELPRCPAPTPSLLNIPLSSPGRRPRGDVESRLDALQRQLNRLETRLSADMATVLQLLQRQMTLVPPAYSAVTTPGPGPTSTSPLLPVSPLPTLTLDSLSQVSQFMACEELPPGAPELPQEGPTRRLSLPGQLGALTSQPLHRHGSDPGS

Row | SMILES | hERG current change (%, negative = inhibition) at 10uM [%]
1 | O=C(CSc1nc2ccccc2c(=O)[nH]1)N1CCN(c2ccccc2)CC1 | 14.1
2 | Cn1c(=O)[nH]c(=O)c2c1nc(CN1CCN(c3cccc(Cl)c3)CC1)n2CCc1ccccc1 | -21.8
3 | Cc1cc(C(=O)N/N=C/c2sc(N3CCOCC3)nc2-c2ccccc2)c(C)o1 | 8.26
4 | COCCn1c(SCC(=O)N2CCC(C)CC2)nc2c([nH]c3ccccc32)c1=O | -19.8
5 | CCOC(=O)N1CCC(N2C(=O)c3ccccc3C2Nc2ccc(S(=O)(=O)N(CC)CC)cc2)CC1 (stereo not drawn) | -62.6
6 | CN(C)CCN=Cc1c(O)n(Cc2ccc3c(c2)OCO3)c(=O)c2ccccc12 | -13.8
7 | O=S1(=O)N=C(N2CCc3ccccc3C2)c2ccccc21 | -39
8 | CSc1nc(N2CCN(Cc3ccc4c(c3)OCO4)CC2)c2ccccc2n1 | -16.7
9 | CC(=O)N1CCN(Cc2ccc(Br)s2)CC1 | -2.46
10 | Cc1ccc(-c2csc(=S)n2CC(=O)OCC(=O)NC(C)C(C)C)cc1 (stereo not drawn) | 3.12
11 | O=C(Nc1ncccc1O)c1ccc2c(c1)OCO2 | 3.08
12 | COCCCNC(=O)c1cc2cc3cc(OC)ccc3nc2o1 | -12.9
13 | c1ccc(C2CCCN(Cc3nc(CC4CC4)no3)CC2)cc1 (stereo not drawn) | 2.97
14 | COc1cccc(CNS(=O)(=O)c2cc3c(cc2C)NC(=O)CO3)c1 | -25.4
15 | Cc1ccnc(SCc2cc(=O)c(OC(=O)c3ccc(S(=O)(=O)N(C)C)cc3)co2)n1 | -36.4
16 | Cc1cc[n+](CC(=O)c2ccc(NC(=O)c3ccccc3)cc2)cc1.[Br-] | 2.6
17 | COc1ccc(S(=O)(=O)NCC2CCCO2)cc1NC(=O)c1ccccc1F (stereo not drawn) | 19.1
18 | COc1cc(CNCCc2ccccc2F)ccc1OCc1ccc(Cl)nc1.Cl | -49.5
19 | Cc1ccc(C(=O)N/N=C2\CCSC2)cc1[N+](=O)[O-] | -2.95
20 | CCC1CCCCN1C(=O)CCc1nnc(C2CCCCC2)o1 (stereo not drawn) | -55
21 | Cl.Fc1ccc(OCCCCN2CCOCC2)cc1 | -4.81

Row | SMILES | hERG current change (%, negative = inhibition) at 10uM [%]
22 | Cc1cc(NC(=O)c2cccc(S(=O)(=O)N3CCCCCC3)c2)n(-c2ccccn2)n1 | 13.4
23 | CCSc1nc2c(c(=O)n1-c1ccc(F)cc1)SCC2 | -4.12
24 | CC(C)(C)CC(C)(C)NCC(=O)Nc1c2c(nc3ccccc13)CCC2.O=C(O)C(=O)O | -3.35
25 | CC(=O)Nc1ccc(NC(=O)c2cc[n+]([O-])cc2)cc1 | 25.2
26 | O=C(NCc1cccnc1)c1sc2ccccc2c1Cl | -28.9
27 | O=C1C=C(c2ccc(-c3ccccc3)cc2)C[C@@H](c2ccc(F)cc2)C1 | 6.67
28 | CCc1ccc(S(=O)(=O)N2c3ccc(C)cc3C3CN(C)CCC32)cc1 (stereo not drawn) | -60.4
29 | COc1ccc2[nH]c(=O)c(CN(CCO)S(=O)(=O)c3ccc(C)cc3)cc2c1 | -9.52
30 | CCOC(=O)C1=C(C)Nc2ccccc2N/C1=N\S(=O)(=O)c1cccc(Cl)c1 | 0.773
31 | CN(C)CCN(C(=O)c1cccc(Cl)c1)c1nc2c(Cl)cccc2s1.Cl | -52.6
32 | COc1ccc2cc(C(=O)C3CCCN(C(=O)c4cc(=O)n(C)c(=O)n4C)C3)ccc2c1 (stereo not drawn) | -38.4
33 | Cc1ccc(Cl)cc1N1CCN(C(=O)CNC(=O)c2ccc(Br)o2)CC1 | -55.9
34 | COc1ccc(F)c(CN2CCC(n3nccc3NC(=O)CCCc3ccccc3)CC2)c1 | -86.7
35 | CCCCN(CCCNC(=O)c1ccc(CS(=O)(=O)c2ccc(OC)cc2)o1)Cc1ccccc1 | -67.4
36 | CC1=NN(C(C)C)C(=O)C1 | 8.62
37 | CCN(CC(=O)NCc1ccc(F)cc1)C(=O)c1cccnc1SC | -62.9
38 | CN(c1ccccc1)S(=O)(=O)c1ccc(Cl)c(C(=O)OCC(=O)NCc2ccco2)c1 | -25
39 | CCCNC(=O)c1ccc2c(c1)S(=O)(=O)c1ccccc1C2=O | -10.9
40 | Cc1ccc(N2CC(C(=O)N3CCC(C(=O)Nc4ccc(Br)cc4)CC3)CC2=O)cc1 (stereo not drawn) | -64.2
41 | Cc1ccc(S(=O)(=O)Nc2cc(C(=O)NCCN(C)C)ccc2N2CCCC2)cc1 | -6.83
42 | COC(=O)c1cccc(NCN2C(=O)c3ccccc3C2=O)c1 | 1.11

Row | SMILES | hERG current change (%, negative = inhibition) at 10uM [%]
43 | Cc1ccc(S(=O)(=O)Nc2c(C)n(C)n(-c3ccccc3)c2=O)cc1C(=O)OC(C)C(=O)N(C)c1ccccc1 (stereo not drawn) | -10.5
44 | Fc1ccc(-n2cc(CNCCc3ccccn3)c(-c3ccccc3Cl)n2)cc1 | -89.9
45 | CC1CCCN(CCOCCOc2ccccc2-c2ccccc2)C1.O=C(O)C(=O)O (stereo not drawn) | -72.9
46 | COc1cc(C(=O)N2CCC(n3cnc4cc(F)ccc43)CC2)cc(OC)c1OC | -56.9
47 | N#C/C=C(/N)c1ccc(Br)cc1 | 7.26
48 | CC(=O)C(C(C)=O)C(c1ccccc1)c1nc2ccccc2[nH]c1=O (stereo not drawn) | 14.1
49 | O=C1N(Cc2cccnc2)C[C@@H]2C[C@@H](c3cccc(OCc4ccccc4)c3)N3CCC[C@@]123 | -63.6
50 | CCOC(=O)N1CCC(n2c(SCC(=O)N3CCCC3)nc3ccccc3c2=O)CC1 | -20.9
51 | CCOC(=O)C1=C(N)OC(CCl)=C(C#N)C1c1ccsc1 (stereo not drawn) | 8.35
52 | O=C(CCCC(=O)N(CC(=O)NC1CCCCC1)Cc1ccccc1)Nc1ccccn1 | -6.57
53 | COC(=O)C1=C(C)NC(=S)N(C(C)=O)C1c1ccccc1 (stereo not drawn) | -8.87
54 | Cc1ccccc1NC(=O)c1ccc([N+](=O)[O-])o1 | 11.5
55 | CCCCN(Cc1ccccc1)C(=O)CCN1C(=O)C2C3C=CC(C3)C2C1=O (stereo not drawn) | 1.48
56 | CCOC(=O)N1CCN(CCC(=O)Nc2cccc(C)c2)CC1.Cl | 1.45
57 | CCOC(=O)N1CCN(C(=O)c2cc(-c3ccc(F)cc3)[nH]c2C)CC1 | -72.3
58 | Cc1ccc2c(c1)nnn2C1CCN(C(=O)C2CCCCC2)CC1 | -31.3
59 | CCn1cc(CN2CCC(C(=O)Nc3ccc(Oc4cccnc4)cc3)CC2)c(C)n1 | -18.4
60 | O=C(COC(=O)c1cn(-c2ccccc2)nc1-c1cccnc1)NC1CC1 | -0.964
61 | CC1(C)CC(=O)C=C(NCCN2CCN(C(=O)Nc3ccc(Cl)c(Cl)c3)CC2)C1 | -24
62 | Cc1ccc(NS(=O)(=O)c2ccc(-n3cccn3)cc2)c(C)c1 | 22.8
63 | CC1=NN(C(=O)c2ccc(Cn3cc([N+](=O)[O-])cn3)cc2)C(O)(C(F)(F)F)C1 (stereo not drawn) | -21.1

Row | SMILES | hERG current change (%, negative = inhibition) at 10uM [%]
64 | Cc1cccc(NS(=O)(=O)c2ccc3nc(-c4ccccc4)[nH]c3c2)c1C | 11.8
65 | Cc1ccc(-c2nc3nc4ccccc4nc3n2Cc2ccco2)cc1 | -18.7
66 | Cc1c(CN(C)C)c2c(n1Cc1ccccc1)C(=O)c1ccc(Br)cc1-2.Cl | -74.5
67 | O=C(C1=C[C@H](c2ccc(C(F)(F)F)cc2)C[C@H](OCCCCO)O1)N1CCN(Cc2ccccc2)CC1 | -49.6
68 | O=C(c1ccccc1)N1CCN(C(=O)c2ccccc2)C1c1ccccc1 | 4.53
69 | CCN(CC)c1ccc(CNc2nc3ccccc3n2C)cc1 | -49.7
70 | COc1cccc2c1OCC(CN1CCN(Cc3ccccc3)C(CCO)C1)=C2 (stereo not drawn) | -47.6
71 | Cc1ccc(NC(=O)C2CCN(C(=O)[C@@H]3Cc4ccccc4CN3)CC2)cc1 | -67.3
72 | Cn1c(CC(=O)Nc2ccccc2)nnc1SCC(=O)NC1=NCCS1 | 12.7
73 | CCN(CC)CCN(C(=O)c1cc2ccccc2cc1OC)c1nc2ccc(F)cc2s1.Cl | -11.8
74 | O=C(Nc1cc(C(=O)N2CCCC2)ccc1N1CCCC1)c1ccccc1 | -75.6
75 | C[C@]12C[C@H](O)[C@@H]3c4ccc(O)cc4CCC3[C@@H]1CCC2=O (stereo partly drawn) | 9.39
76 | CCCCOc1ccc(C(=O)NCC(=O)NC(C)CCc2ccccc2)cc1 (stereo not drawn) | -4.99
77 | CCOc1ccc(NC(=S)N2CCC(c3ccc(C)cc3)C2)cc1 (stereo not drawn) | -6.63
78 | CC(C)c1cc(CN2CCN(C3CCCC3)C(CCO)C2)[nH]n1 (stereo not drawn) | -5.93
79 | CC1=C(C(=O)Nc2cccc(C(=O)NC3CCCCC3C)c2)SCCO1 (stereo not drawn) | -17.8
80 | O=C(NCC(c1cccs1)N1CCOCC1)c1cc(-c2ccc(F)cc2)nc2ccccc12 (stereo not drawn) | -55.9
81 | O=C(C/C=N/OCc1ccc(Cl)cc1Cl)c1ccccc1 | -6.79
82 | COc1cc2cc(CCCOC(=O)c3ccc(F)cc3)oc(=O)c2cc1OC | -29.5
83 | COc1ccc(Cl)cc1NC(=O)CN1CCN(S(=O)(=O)N2CCC(C)CC2)CC1 | -32.1
84 | COCCNc1c2c(nc3c(-c4ccccc4)c(C)nn13)CCCC2 | -1.34

Reference: PMC4336329 (PLoS ONE, 2015)
